# From PubChem BioAssay (NCATS)
# Inconclusive results are not listed. A number with no mark means an inactive call. Calls of active or inactive are those of the source. The call rests on the fitted dose curve; in most records, active means well fitted cell-killing curve with a large enough effect; inconclusive means small, poorly fitted or top-dose-only effect; inactive means flat fitted curve, though single readings scatter.
# Test: Cell Viability - LYMP2-007 (AID 979);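 further: cells exposed to compound for 24 h before reading; nearly all actives have a fitted effect of over 60% in size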;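 on activity change, negative = cytotoxicity: 0% = DMSO only and the negative end = 92 µM tetraoctylammonium bromide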
# Conditions: LYMP2-007 lymphoblastoid cell viability; series mostly up to 92.2 µM; activity change, negative = cytotoxicity: at the top concentration
# Source text: NIH Chemical Genomics Center [NCGC]
# NIH Molecular Libraries Screening Centers Network [MLSCN]
# National Institutes of Environmental Health Sciences [NIEHS]
# National Toxicology Program [NTP]
# We have developed a 1536-well cell-based assay for quantitative high throughput screening (qHTS) against a number of cell lines to determine in vitro cytotoxicity of small molecules. This particular assay uses a human lymphoblastoid cell line (LYMP2-007) purchased from Coriell Institute for Medical Research.
# NCGC Assay Protocol Summary:
# The CellTiter-Glo luminescent cell viability assay (Promega) is a homogeneous method to measure the number of viable cells in culture. The end point readout of this assay is based on quantitation of intracellular ATP, an indicator of metabolic activity, using the luciferase reaction. Luciferase catalyzes the oxidation of beetle Luciferin to oxyluciferin and light in the presence of ATP. The luminescent signal is proportional to amount of ATP present.
# Using the CellTiter-Glo luminescent cell viability assay, the amount of cellular ATP was measured in the lymphoblastoid cell line with complete culture medium following compound treatment for 24 hours. The assay was performed in opaque white Kalypsys 1536-well plates. In the screen, tetraoctylammonium bromide was used as positive control. Library compounds were measured for their ability to cause acute toxicity in the cell line, as reflected by a decrease in intracellular ATP levels, in a concentration-dependent manner. […] AC50 values were determined from concentration-response data modeled with the standard Hill equation.
# qHTS protocol for CellTiter Glo lymphoblastoid cellular assay
# [Step] [Parameter] [Value] [Description]
# 1. Reagent; 5 uL; 2500 lymphoblastoid cells/well
# 2. Time; 5 hr; 37 C incubation
# 4. Controls; 23 nL; Tetraoctylammonium bromide 6.4pM to 92 uM
# 5. Time; 24 hr; 37 C incubation
# 6. Reagent; 5 uL; CellTiter Glo reagent
# 7. Time; 30 min; Room Temperature
# 8. Detection; Luminescence; Viewlux plate reader
# Keywords: cell viability, cytotoxicity, lymphoblastoid cell line, luminescence, NTPHTS, NTPHTS_NCGC, NIEHS, DSSTox, MLSMR, MLSCN, NIH Roadmap, qHTS, NCGC
# Potency means the concentration at half of the fitted maximal effect.
Compound,"activity change, negative = cytotoxicity",Potency
CCOP(=S)(OCC)Oc1cc(C)nc(C(C)C)n1,-0.64%,–
Oc1ccc(Cl)cc1Cc1ccccc1,1.11%,–
NCC(O)c1ccc(O)cc1 (configuration not stated),-0.46%,–
Oc1cccc2cccnc12,–,15.8 µM (active)
N[C@@H](Cc1ccc(N(CCCl)CCCl)cc1)C(=O)O,–,25.1 µM (active)
c1ccc2c(c1)Nc1ccccc1S2,-8.12%,–
CNCC(O)c1ccc(O)cc1 (configuration not stated),1.14%,–
OCCOc1ccccc1,-12%,–
CC(COc1ccccc1)N(CCCl)Cc1ccccc1 (configuration not stated),–,39.8 µM (active)
Clc1ccc(COC(Cn2ccnc2)c2ccc(Cl)cc2Cl)cc1 (configuration not stated),–,50.1 µM (active)
Oc1ccccc1-c1ccccc1,-24.7%,–
CCCC(C)(COC(N)=O)COC(=O)NC(C)C (configuration not stated),0.0499%,–
